High-throughput results as filed in PubChem.
Shown are actives, neighbours in structure and some others; about 10% of the full set was active somewhere.
JMJD2A Tudor = qHTS Assay for Inhibitors of JMJD2A-Tudor Domain; AlphaScreen JMJD2A-Tudor / H3K4me3 peptide binding; 390,000 tested, 4.4% active; AID 504339, 2011; Potency, µM (titrated, usually from 114 µM), for the others: at the highest dose activity change, negative = inhibition, usual class: inhibitors; Lysine-specific demethylase 4A (Homo sapiens), O75164; further: on the % scale 0 is the no-effect control and ±100 the full control effect; nearly all actives have a fitted effect of over 50% in size
Target sequence (O75164 whole entry, looked up, the tested form may be a part): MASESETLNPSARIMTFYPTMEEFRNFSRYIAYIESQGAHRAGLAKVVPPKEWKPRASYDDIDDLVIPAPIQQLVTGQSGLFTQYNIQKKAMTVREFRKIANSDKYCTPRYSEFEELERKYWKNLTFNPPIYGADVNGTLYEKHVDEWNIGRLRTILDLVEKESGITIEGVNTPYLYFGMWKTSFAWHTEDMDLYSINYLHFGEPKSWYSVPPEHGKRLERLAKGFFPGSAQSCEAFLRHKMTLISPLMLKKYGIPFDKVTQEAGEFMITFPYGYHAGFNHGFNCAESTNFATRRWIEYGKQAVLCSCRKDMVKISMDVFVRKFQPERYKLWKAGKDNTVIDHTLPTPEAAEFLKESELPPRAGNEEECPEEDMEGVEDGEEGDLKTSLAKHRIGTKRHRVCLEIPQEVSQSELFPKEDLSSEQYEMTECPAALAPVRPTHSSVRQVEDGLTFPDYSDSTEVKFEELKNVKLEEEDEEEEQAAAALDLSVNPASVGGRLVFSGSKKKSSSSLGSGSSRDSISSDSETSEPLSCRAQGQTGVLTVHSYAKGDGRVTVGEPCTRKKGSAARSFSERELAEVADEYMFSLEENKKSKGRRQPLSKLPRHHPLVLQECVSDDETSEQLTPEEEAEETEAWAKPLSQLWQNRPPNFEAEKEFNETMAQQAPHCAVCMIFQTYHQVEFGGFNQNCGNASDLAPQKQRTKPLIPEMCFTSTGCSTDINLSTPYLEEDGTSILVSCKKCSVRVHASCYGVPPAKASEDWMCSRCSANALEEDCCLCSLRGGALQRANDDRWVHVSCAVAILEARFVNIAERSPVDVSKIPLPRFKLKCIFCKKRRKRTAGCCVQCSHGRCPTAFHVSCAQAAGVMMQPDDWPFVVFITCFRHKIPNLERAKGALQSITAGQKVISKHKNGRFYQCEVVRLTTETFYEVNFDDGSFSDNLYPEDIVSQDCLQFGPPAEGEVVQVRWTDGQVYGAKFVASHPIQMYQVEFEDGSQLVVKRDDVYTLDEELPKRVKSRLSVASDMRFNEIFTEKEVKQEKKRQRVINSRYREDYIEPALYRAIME
GLS inh = qHTS for Inhibitors of Glutaminase (GLS) | Glutaminase kidney isoform, mitochondrial (Homo sapiens), O94925 | GLS enzymatic activity, qHTS titration | Potency, µM (titrated, usually from 45.5 µM), for the others: at the top dose activity change, negative = inhibition, actives largely listed as inhibitors | 410,000 tested, 0.21% active | AID 624170, 2012; further: on the % scale 0 is the no-effect control and ±100 the full control effect
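Human kidney-isoform GLS in 45 mM KH2PO4 pH 8.2, 0.02% Tween-20, with compound, started with 1mM L-Glutamine (added stock). Glutamate oxidase/HRP/Amplex red coupled fluorescence read at start and after 30 min at RT.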
BAZ2B block = qHTS Assay for Inhibitors of BAZ2B; Bromodomain adjacent to zinc finger domain protein 2B (Homo sapiens), Q9UIF8; AlphaScreen BAZ2B-H3K14Ac peptide displacement; Potency, µM (highest dose often 114 µM), for the others: at the top dose activity change, negative = inhibition, hits mostly inhibitors; 360,000 tested, 4.4% active; further: on the % scale 0 is the no-effect control and ±100 the full control effect; nearly all actives have a fitted effect of over 60% in size
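AlphaScreen displacement of biotin-H3(5-23)K14Ac peptide (50 nM final) from BAZ2B (50 nM final) in PBS pH 7.4, 0.01% Tween-20; complex preformed 30 min RT, then compounds (top 110 uM) 30 min RT, beads 20 min dark.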
HP1b chromo inh = HTS for Inhibitors of HP1-beta Chromodomain Interactions with Methylated Histone Tails; Chromobox protein homolog 1 (Homo sapiens), P83916; AlphaScreen HP1-beta / biotin-H3K9me3 peptide binding; Potency, µM (top dose mostly 114 µM), without a hit: at the top dose activity change, negative = inhibition, actives largely listed as inhibitors; 390,000 tested, 0.56% active; AID 540317, 2011; further: nearly all actives have a fitted effect of over 70% in size
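AlphaScreen: HP1-beta (50 nM) preformed 30 min with biotin-H3(1-18)K9me3 peptide (50 nM) in PBS pH 7.4, 0.01% Tween-20. Compound added for 30 min at RT, then streptavidin donor/nickel chelate acceptor beads (10 ug/mL) for 30 min.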
G9a block = qHTS Assay for Inhibitors of Histone Lysine Methyltransferase G9a; Histone-lysine N-methyltransferase EHMT2 (Homo sapiens), Q96KQ7; G9a H3K9 monomethylation, AlphaScreen, 2 h; Potency, µM (series often up to 102 µM), without a hit: at the top dose activity, negative = inhibition, most hits filed as inhibitors; 350,000 tested, 8.8% active; further: on the % scale 0 is the no-effect control and ±100 the full control effect; nearly all actives have a fitted effect of over 75% in size
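Readings reflect AlphaScreen signal from monomethyl-H3K9 antibody detection. HMT at 20 nM; substrate b-H3K9 500 nM; cofactor SAM 20 uM; 2 h RT reaction; compounds tested as titrations in qHTS with 15 min preincubation.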
Active calls of the source: *; u = inconclusive; x = no result given; [ ] = another dose, or the depositor's remark. The call rests on the fitted dose curve; in most records, active means well fitted curve in the direction sought with a large enough effect; inconclusive means small, poorly fitted or top-dose-only effect, or another doubt; inactive means no such curve, though single readings can be large; an effect the other way counts as inactive or inconclusive. Potency means the concentration at half of the fitted maximal effect.

SMILES | JMJD2A Tudor | GLS inh | BAZ2B block | HP1b chromo inh | G9a block
CN(C)CCNC(=O)c1coc(=O)c(Br)c1 | u | 0.7% | u | 12.3% | 15.8µM*
CCCCNc1ncnc2oc(-c3ccco3)c(-c3ccco3)c12 | 50.1µM* | x | x | u | x
C[C@H](Oc1ccccc1)C(=O)N[C@@H]1C(=O)N2[C@@H]1SC(C)(C)[C@@H]2C(=O)O | x | -3.4%[20 µM] | x | x | 24.1%[21.5 µM]
CN=c1scc(-c2ccc([N+](=O)[O-])cc2)n1/N=C/c1ccco1 | -13.7% | 12.7% | u | 5.5% | 50.1µM*
COc1cccc(NC(=O)C2(C)CCN2C(=O)CCc2ccc(Cl)cc2Cl)c1 (configuration not stated) | x | 5.3% | x | x | x
CN(C)c1ccc(-c2cncnc2NCCN2CCOCC2)cc1 | x | x | x | x | -1.5%[0.501 µM]
CN1C=CC=C/C1=C1\SC(=S)N(C2CCCCC2)C1=O | 39.8µM* | 0.4% | 39.8µM* | -54.1% | 15.8µM*
COc1ccc(NCC(=O)Nc2ccc(Cl)cc2C)c(OC)c1 | 50.1µM* | 40.8% | 50.1µM* | u | 1.41µM*
CCC(CC)c1ncc[nH]1 | -4.9% | -1.1% | -7.3% | 41.9% | 14.0%
Cc1c(C)c2c(c(C)c1OC(=O)CCC(=O)OCCO)CC[C@](C)(CCC[C@H](C)CCC[C@H](C)CCCC(C)C)O2 | x | -1.6% | x | x | x
N#CCCn1cc(C(=O)CN2C(=O)C(=O)N(C3CCCC3)C2=O)c2ccccc21 | -14.6% | -2.4% | -5.0% | -1.9% | 50.1µM*
CC(=O)c1ccc(NC(=O)c2ccc3nc(-c4ccco4)c(-c4ccco4)nc3c2)cc1 | 44.7µM* | 14.1µM* | 11.2µM* | 8.91µM* | 1.78µM*
COc1ccccc1-c1cc2nc(C)c(CCC(=O)NCCc3ccc(SC)cc3)c(C)n2n1 | -20.2% | -9.9% | -11.8% | 19.3% | -10.0%[59 µM]
Cc1cc(N2C(=O)c3ccc(C(=O)Nc4ccc(O)cc4C(=O)O)cc3C2=O)no1 | -35.2% | 16.0% | 79.4µM* | 17.0% | 50.1µM*
CSc1oc(-c2ccco2)nc1S(=O)(=O)c1ccc(C)cc1 | -12.1% | 2.2% | -4.2% | 12.9% | 28.2µM*
CCOc1ccc(C2C(C(=O)Nc3ccccc3)=C(C)N=c3s/c(=C/c4cccc(OCC(=O)O)c4)c(=O)n32)cc1 (configuration not stated) | u | -3.2% | u | 8.5% | 50.1µM*
Cc1c(C(=O)N(Cc2cccc(Cl)c2)Cc2ccco2)oc2ccccc12 | 28.1% | 5.3% | 41.9% | 89.1% | 34.0%[59 µM]
O=C(Nc1nnc(SCC(=O)N2CCCCC2)s1)c1cccs1 | u | -4.5% | 9.3% | 37.9% | 8.91µM*
CN1CN(C)c2cccc3cccc1c23 | -37.9% | 7.4% | u | u | 1.41µM*
O=S(=O)(c1ccc(F)cc1)N1CCN(Cc2cc3c(cc2Br)OCCO3)CC1 | -2.0% | -1.8% | 1.3% | 47.2% | 17.1%[2.33 µM]
O=[N+]([O-])c1cc(Cl)cc(/C=N/NC(=S)Nc2ccc(S(=O)(=O)N3CCOCC3)cc2)c1O | -35.3%[11.4 µM] | 40.9% | 2.82µM* | 22.4µM* | 15.8µM*
COCCNCC(=O)N1CCCCCC1 | 3.55µM* | 1.0% | 50.1µM* | -29.5% | 8.91µM*
Fc1ccccc1N1CCN(CC2CCCCC2)CC1 | 20µM* | 2.0% | 79.4µM* | u | 18.6%[0.501 µM]
CSc1oc(-c2ccccc2)nc1S(=O)(=O)c1ccc(F)cc1 | 13.8% | -4.2% | 7.6% | 57.6% | 39.8µM*
CCN1Cc2cc(OC)ccc2-c2ccccc2S1(=O)=O | -6.8% | -7.4% | x | 44.8% | x
SMILES | JMJD2A Tudor | GLS inh | BAZ2B block | HP1b chromo inh | G9a block
CCC(=O)N1c2ccc(S(=O)(=O)N3CCCCCC3)cc2CC1C (configuration not stated) | -10.7% | 0.6% | x | 19.9% | 5.1%[59 µM]
CN1CCC23c4ccccc4NC1C21CCN(C)C3Nc2ccccc21 | -21.1% | 32.3% | x | 0.9% | x
CN(C)Cc1c(O)ccc2c1O/C(=C\C=C\c1ccccc1)C2=O | 1.5%[11.4 µM] | -5.2% | -22.8% | -8.1% | u
CCN(CC)CCCNC(=O)Cn1c(-c2cccs2)cc2cc(Cl)ccc21 | -11.2% | -2.6% | -2.9% | 30.1% | -20.5%[59 µM]
O=C(CCSc1ccccc1)Nc1nccs1 | -10.8% | -0.8% | -20.7% | 11.5% | -3.8%[59 µM]
O=C(O)CC1Sc2nnc(COc3ccc(Cl)cc3)n2N=C1c1ccccc1 (configuration not stated) | -11.6% | -5.7% | -10.6% | 6.2% | 25.1µM*
C#CCOCCOCCOCCNc1nc(N2CCN(C(=O)[C@H](CCC(=O)O)n3cc([C@@H](N)[C@H](C)CC)nn3)CC2)nc(N2CCN(C(=O)[C@H](CCC(=O)O)n3cc([C@@H](N)CC(N)=O)nn3)CC2)n1 | 56.2µM* | -1.4% | x | 19.7% | x
COc1ccc(N2CCN(C(=O)CN(c3ccc(OC)cc3)S(=O)(=O)c3ccccc3)CC2)cc1 | u | 18.3% | u | -18.3% | 39.8µM*
CCC(Nc1ncnc2ccc(-c3c(C)noc3C)cc12)c1ccccc1 (configuration not stated) | -33.1% | x | x | x | x
NC(=O)CC[C@@H]1NC(=O)C(Cc2ccc(O)cc2)NC(=O)c2cc([N+](=O)[O-])cc(F)c2NCCC[C@@H](C(N)=O)NC1=O (some centres not stated) | x | x | u | x | 50.1µM*
CC(=O)Nc1ccc2c(c1)C(=Nc1cccc(C)c1)c1ccccc1-2 | 31.6µM* | -12.4% | x | u | x
c1ccc(NNC2=NCCS2)cc1 | 3.98µM* | u | -14.2% | u | 50.1µM*
O=C(C1CCN(S(=O)(=O)c2cnc[nH]2)CC1)N(CCc1ccccc1)Cc1ccccc1 | -8.0% | -1.4% | 0.5% | 32.8% | -31.8%
NC(=S)N/N=C1\CC(n2nnnc2-c2ccccc2)C2COC1O2 (configuration not stated) | -13.7% | 3.2% | -18.5% | 39.5% | u
COc1ccc(C2c3c(ncn(CCN4CCOCC4)c3=N)Oc3ccc4ccccc4c32)cc1 (configuration not stated) | u | -1.3% | -37.5% | -0.5% | 23.3%[12.7 µM]
CCOc1ccc(C(=O)NCC(=O)OCC(=O)c2ccc3c(c2)-c2ccccc2C3)cc1 | -4.5% | -7.6% | 12.9% | 55.4% | 70.8µM*
Cc1c(S(=O)(=O)Nc2ccc(Oc3ccccc3)cc2)c(=O)n(C)c(=O)n1C | -12.4% | 0.1% | -14.4% | 25.3% | 26.8%
Cc1cccc(NC(=O)C2CCCN(S(=O)(=O)c3c(C)n[nH]c3C)C2)c1 (configuration not stated) | -1.0% | -8.6% | x | 52.1% | 29.4%[59 µM]
Cc1ccc(NC(=O)Cc2ccc(-n3cccc3)cc2)c(C)c1 | -35.8%[57.1 µM] | -8.9% | 50.1µM* | 8.9% | 1.4%
CC(=O)NC(c1ccc([N+](=O)[O-])cc1)c1c(O)ccc2ccccc12 (configuration not stated) | u | 17.6% | -37.7% | 1.7% | 44.7µM*
CCCC1NC(=O)c2cc3ccccc3cc2-n2c1nc1ccc(F)cc1c2=O (configuration not stated) | x | 0.1% | x | x | x
